Source: PubChem (several laboratories)
PERK inh – human PERK inhibition, primary cell-based screen; Q9NZJ5; CHO PERK-DD fusion, SEAP luminescence translation reporter; inhibition, % at 5.6 µM; hit rate 0.17% among 220,000; AID 1416;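 active means inhibition above the mean inhibition of all tested compounds plus 3 SD, set separately per screening campaign, cut at about 2.9% in these data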;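 further: PERK kinase domain activated by AP20187 dimerizer at 100 nM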
Target sequence (Q9NZJ5 whole entry, looked up, the tested form may be a part): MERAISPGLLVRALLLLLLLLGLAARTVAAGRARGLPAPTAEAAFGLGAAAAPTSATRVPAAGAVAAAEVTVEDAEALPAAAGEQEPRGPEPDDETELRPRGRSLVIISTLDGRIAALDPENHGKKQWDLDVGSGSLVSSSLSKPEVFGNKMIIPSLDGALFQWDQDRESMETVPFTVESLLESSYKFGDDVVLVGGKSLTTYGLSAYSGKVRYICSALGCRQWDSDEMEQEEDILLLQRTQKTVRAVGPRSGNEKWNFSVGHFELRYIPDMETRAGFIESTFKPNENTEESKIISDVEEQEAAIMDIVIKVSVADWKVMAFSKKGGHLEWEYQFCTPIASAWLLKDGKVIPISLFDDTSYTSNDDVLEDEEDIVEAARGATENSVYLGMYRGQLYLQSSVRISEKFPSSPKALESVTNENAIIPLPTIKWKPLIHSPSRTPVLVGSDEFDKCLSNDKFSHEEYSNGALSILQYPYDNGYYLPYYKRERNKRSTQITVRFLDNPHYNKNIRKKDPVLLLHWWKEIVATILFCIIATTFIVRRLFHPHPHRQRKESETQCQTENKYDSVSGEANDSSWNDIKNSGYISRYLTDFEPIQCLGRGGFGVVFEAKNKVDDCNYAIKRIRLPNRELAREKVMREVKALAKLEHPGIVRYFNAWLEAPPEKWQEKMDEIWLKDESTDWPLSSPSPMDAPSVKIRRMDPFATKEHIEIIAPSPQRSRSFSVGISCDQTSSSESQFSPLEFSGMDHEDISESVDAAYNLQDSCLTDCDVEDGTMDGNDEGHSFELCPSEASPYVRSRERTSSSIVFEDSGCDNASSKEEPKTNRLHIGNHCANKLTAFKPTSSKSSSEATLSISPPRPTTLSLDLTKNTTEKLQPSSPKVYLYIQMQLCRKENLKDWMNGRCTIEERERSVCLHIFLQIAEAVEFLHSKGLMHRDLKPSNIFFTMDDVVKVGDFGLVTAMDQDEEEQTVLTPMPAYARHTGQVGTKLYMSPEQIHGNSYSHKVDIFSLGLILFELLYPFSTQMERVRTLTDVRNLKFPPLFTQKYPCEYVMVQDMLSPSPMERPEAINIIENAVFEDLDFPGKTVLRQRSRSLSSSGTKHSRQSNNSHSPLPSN
MLLE-PAM2 inh – inhibitors of microRNA-mediated deadenylation, human PABP1 MLLE binding; P11940; GST-MLLE / FITC-PAM2 fluorescence polarization; inhibition, % at 20 µM; hit rate 0.36% among 360,000; AID 588489; in the data active means inhibition above about 35%, passing the limit was not always enough
eIF4H FP inh – inhibitors of RNA binding by human eIF4H | Q15056 | eIF4H fluorescence polarization binding assay | inhibition, % at 35 µM | hit rate 0.94% among 290,000;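 further: calls also rest on retests at 20 µM and on dose response follow-up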
PABP FP inh – blocks human PABP binding to poly(A) RNA | AID 2014 | inhibition, % at 35 µM | hit rate 1% among 290,000 | P11940 | fluorescence polarization;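 further: calls also rest on retests at 20 µM and on dose response follow-up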
eIF4E 4G PPI – inhibitors of eIF4E and eIF4G interaction in translation initiation; P63073+Q04637; TR-FRET eIF4E-eIF4GI(517-606) binding, 2 h; inhibition, % at 21.7 µM; hit rate 0.37% among 220,000; AID 782;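 active means inhibition above about 30%, limit read from the data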
Of the large screens only hits and unclear results are named; the others gave an inactive call; [ ] = another dose, or the depositor's remark. The list is not random: actives were taken first. Their share in the collection is about 1.6%. Unless noted, how the calls were made is not given here.

CC(C)c1ccc(C2NC(=S)NC3=C2C(=O)CCC3)cc1 (stereo not drawn)	eIF4H FP inh active
O=C(O)c1cccc(NC(=S)NC(=O)c2cncc(Br)c2)c1	none (no result: PERK inh, eIF4H FP inh, PABP FP inh, eIF4E 4G PPI)
O=C(Nc1ccc(CN2CCOCC2)cc1)c1ccc(-c2ccc(Cl)cc2Cl)o1	eIF4E 4G PPI 95
CC1CCCN(C(=O)CSc2nnc(-c3ccc(S(=O)(=O)N4CCOCC4)cc3)n2C)C1 (stereo not drawn)	none
CC1CCN(C(=S)c2ccccc2O)CC1	eIF4E 4G PPI 31[fluorescence artefact?]
CCCn1c(N)c(N(CCOC)C(=O)c2cc(-c3ccco3)nc3ccccc23)c(=O)[nH]c1=O	eIF4H FP inh 59 (no result: PERK inh, eIF4E 4G PPI)
CCN(CC)CCn1c(SCC(=O)NCc2ccccc2)nc2c(sc3ccccc32)c1=O	eIF4H FP inh 4.5, PABP FP inh 52.1
CC1(C)Cc2c(sc3nc(NCCN4CCOCC4)n4ncnc4c23)CO1	eIF4E 4G PPI 61.4
N=c1c(C(=O)NCc2ccco2)cc2c(=O)n3ccccc3nc2n1C1CCCC1	eIF4H FP inh 78, PABP FP inh 53 (no result: PERK inh, eIF4E 4G PPI)
O=C(c1cnc2sccn2c1=O)N1CCN(c2ccccc2Cl)CC1	eIF4E 4G PPI 98
CN1C(=O)/C(=C2\SC(=S)N(NC(=O)c3cccnc3)C2=O)c2ccccc21	none (no result: PERK inh, eIF4E 4G PPI)
CC1=C(C(=O)Nc2ccc(C(=O)NCCC(C)C)cc2)SCCO1	none (no result: PERK inh, eIF4E 4G PPI)
O=C(OCN1C(=O)c2ccccc2C1=O)c1ccc2c(=O)n3c(nc2c1)CCC3	none (no result: MLLE-PAM2 inh, eIF4H FP inh, PABP FP inh, eIF4E 4G PPI)
CCOC(=O)c1ccc(N2N=C(C)/C(=C/C=C/c3ccco3)C2=O)cc1	eIF4H FP inh inconclusive, PABP FP inh 3.0
CC(=O)n1c2ccccc2c2c1c1ccccc1n2C	MLLE-PAM2 inh 66
COC(=O)CNC(=O)CN1c2cccc3cccc(c23)S1(=O)=O	eIF4H FP inh inconclusive, PABP FP inh 58
Cc1cc(Cl)ccc1NC(=S)NC(C)(C)C	MLLE-PAM2 inh 40
Cc1ccc(C(c2cc(Cl)c3cccnc3c2O)N2CCN(C)CC2)cc1 (stereo not drawn)	MLLE-PAM2 inh 48 (no result: PERK inh, eIF4E 4G PPI)
O=C(Nc1nnc(C2CC2)s1)C1CC(=O)N(c2ccc3c(c2)OCCO3)C1 (stereo not drawn)	eIF4H FP inh 96, PABP FP inh active
CSCCC(NC(N)=O)C(=O)Nc1ccc2ccccc2c1 (stereo not drawn)	none
Cc1cccc(NC(=O)CC2SC(=O)N(c3ccccc3)C2=O)c1 (stereo not drawn)	none
CCOC(=O)c1sc2nc3c(SCC(=O)O)cc(C(=O)c4ccccc4O)cn3c(=O)c2c1C	none
C/C(=N\Nc1cc(N2CCCCC2)nc(C)n1)c1ccc(Br)cc1	none (no result: PERK inh, eIF4E 4G PPI)
CS(=O)(=O)N1N=C(c2cccs2)CC1c1ccccc1O (stereo not drawn)	eIF4H FP inh 59, PABP FP inh 34
COc1ccc(/C=C2\SC(=O)N(CCCC(=O)Nc3ccc(C(=O)O)cc3)C2=O)cc1	none (no result: PERK inh, eIF4H FP inh, PABP FP inh, eIF4E 4G PPI)
O=C1C(C=Nc2ccc(F)cc2)=C(O)c2ccccc21	none
Cc1ccc2nc(-c3sc4nc(C)ccc4c3N)[nH]c2c1	none
Cc1ccc(OCC(=O)Nc2nnc(S(=O)(=O)N3CCC(C)CC3)s2)cc1	eIF4H FP inh 63 (no result: PERK inh, eIF4E 4G PPI)
Cc1cc2cc(CNC(=O)Nc3ccccc3)ccc2n1C	MLLE-PAM2 inh 63
CCc1c(C)nc2[nH]nc(-c3ccccc3C)n2c1=O	none
COc1ccc2[nH]c(=O)c(CN(Cc3cccs3)C(=S)NCC3CCCO3)cc2c1 (stereo not drawn)	eIF4E 4G PPI 71
COc1cc(NC(C)CCCNC(C)C)c2ncccc2c1OC (stereo not drawn)	MLLE-PAM2 inh 44 (no result: PERK inh, eIF4H FP inh, PABP FP inh, eIF4E 4G PPI)
Cc1cc(=O)oc(C)c1C(=O)Nc1ccc2ncccc2c1	eIF4H FP inh 125.1
Cn1cccc1CC(=O)NNC(=S)Nc1ccc(Cl)cc1Cl	eIF4H FP inh 58, PABP FP inh active
COc1ccccc1N1CCN(C(=O)CNC(=O)c2cn(-c3ccccc3OC)c(=O)c3ccccc23)CC1	none
O=C(NCCc1ccc(Cl)cc1)c1ccc2nccnc2c1	none (no result: PERK inh, eIF4E 4G PPI)
CCCNC(=O)NCCc1c(C)[nH]c2ccccc12	MLLE-PAM2 inh 53.5
COc1cccc(CN2C(=O)c3cccc(N)c3C2=O)c1	eIF4H FP inh 87.8, PABP FP inh 5.5
COc1ccc(C(=O)Nc2ccc3oc(Cc4ccc(Cl)cc4)nc3c2)cc1OC	eIF4E 4G PPI 52.8
Cc1ccc(SC[C@H](C)CN2CC[C@H](C)CCC2=O)cc1	none (no result: PERK inh, eIF4E 4G PPI)
COc1ccc(/C(C)=N/Nc2nc3ccccc3nc2C)cc1OC	none
O=C(CCCN1C(=O)S/C(=C\c2ccccc2)C1=O)NNC(=O)c1ccccc1O	none
O=C(Nc1ccccc1Oc1cccnc1)C1CCCN(Cc2ccccc2O)C1 (stereo not drawn)	none (no result: PERK inh, eIF4E 4G PPI)
O=C(O)C1CCN(C(=O)NC2CCCCC2)CC1	PERK inh 2.9
COc1ccc(C(=O)Nc2ccccc2C(=O)Nc2ccccc2C(=O)O)cc1	none (no result: PERK inh, eIF4E 4G PPI)
CCOC(=O)c1cc(C(=O)c2ccccc2O)cn2c(=O)c3c(C)c(C)sc3nc12	eIF4H FP inh 73 (no result: MLLE-PAM2 inh)
CCCCC(=O)N1CCN(c2ccc(OC)cc2[N+](=O)[O-])CC1	none
O=C(C1CCCC1)N1CCN(S(=O)(=O)c2cccc(Cl)c2Cl)CC1	none (no result: PERK inh, eIF4E 4G PPI)
Cc1ccccc1C(=O)Nc1sc(C)c(C)c1C(=O)c1ccccc1	none
CN(C)c1cccc(N(C)C)c1CNC(=O)C(C)(C)C	none
Cc1cc2cc(CNC(=O)c3ccc(C)c([N+](=O)[O-])c3)ccc2[nH]1	MLLE-PAM2 inh 43
O=c1c2c3c(sc2nc(NCCOCCO)n1Cc1ccco1)CCCCC3	eIF4H FP inh 100, PABP FP inh 89
CCCc1cc(=O)n(-c2nc3ccccc3s2)[nH]1	none
Cc1oc(-c2ccc(Cl)cc2)cc1-c1nn2c(-c3ccco3)nnc2s1	eIF4H FP inh 64.4, PABP FP inh 55.9 (no result: PERK inh, MLLE-PAM2 inh, eIF4E 4G PPI)
Cc1cc(NS(=O)(=O)c2ccc(NC(=S)NC(=O)c3cccnc3)cc2)no1	none
C/C(=N\OC(=O)c1ccc(F)cc1)c1nccs1	PERK inh 3.2
O=C(CC(SCc1ccco1)c1ccc(O)cc1)c1cccs1 (stereo not drawn)	none
COc1cccc(F)c1C(=O)NC(=O)Nc1ccc2nc(C)oc2c1	PABP FP inh 70
CC1(C)CC(=O)C=C(Nc2cccc(F)c2)C1	none (no result: PERK inh, eIF4E 4G PPI)
COc1ccc(NC(=O)c2cccnc2)c([N+](=O)[O-])c1	none
CCCc1nnc(NC(=O)C(C)N2C(=O)C3C4C=CC(C4)C3C2=O)s1 (stereo not drawn)	none
COc1cccc(C2C3=C(N=c4s/c(=C\c5ccc(OCC(=O)O)cc5)c(=O)n42)c2ccccc2CC3)c1 (stereo not drawn)	eIF4E 4G PPI 40 (no result: MLLE-PAM2 inh)
CCCn1nc(C(=O)Nc2ccc(S(=O)(=O)Nc3nccs3)cc2)c2ccccc2c1=O	eIF4H FP inh 58, PABP FP inh 75
CCOC(=O)c1ccc(NC(=O)c2ccc(OC(C)C)c(OC)c2)cc1	none
O=C1N/C(=C/c2cccn2-c2ccccc2)C(=O)N1Cc1ccc(F)cc1	eIF4H FP inh active, PABP FP inh 53.9
COC(=O)c1cc(OC)c(OC)cc1NC(=O)CN1C(=O)c2ccccc2C1=O	none
